TCR act: activators of T cell receptors. primary human leukocytes, anti-CD3, IL-2 HTRF, 48 h. Potency, µM (titrated, usually from 9.22 µM), for inactives: at the top dose activation of IL-2 secretion, most hits filed as activators. 330,000 tested, under 10 active. AID 504894; note: % of control where 0% means no effect
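48 hr co-incubation of compounds, a-CD3 beads and primary human leukocytes; IL-2 quantified homogeneously by HTRF with anti-IL-2 K and d2 conjugates.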
VDR inhibitor: vitamin D3 receptor (human) inhibition. P11473. VDR-SRC2-3 peptide fluorescence polarization, 2 h. Potency, µM, without a hit: max response, negative = inhibition, actives largely listed as inhibitors. 400,000 tested, 0.93% active; note: potency is the fitted concentration of half-maximal effect; % is set by controls: 0 for no effect and ±100 for the full control effect
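FP read-out; VDR + SRC2-3 coactivator peptide; 23 nl compound by pintool; 2 h RT incubation; reagents held at 4 deg C, protected from light.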
FEN1 inh: blocks human flap endonuclease 1. P39748. Recombinant FEN1 flap cleavage, fluorescence, 15 min. Potency, µM (highest dose often 114 µM), for the others: at the top dose activity change, negative = inhibition, usual class: inhibitors. 390,000 tested, 0.35% active; note: potency is the fitted concentration of half-maximal effect; % is set by controls: 0 for no effect and ±100 for the full control effect; nearly all actives have a fitted effect of over 65% in size
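Steps: FEN1 (10 nM) dispensed; compound added by pin tool; 15 min at room temperature; substrate added to 50 nM final; reads at 0 min and 15 min; data normalized and fitted (four-parameter Hill).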
WRN inhibitor: inhibitors of human WRN helicase; Potency, µM (top dose mostly 114 µM), for the others: top-dose activity change, negative = inhibition, most hits filed as inhibitors; 360,000 tested, 0.46% active; Q14191; WRN helicase unwinding, fluorescent forked duplex, kinetic; AID 651768; note: potency is the fitted concentration of half-maximal effect; % is set by controls: 0 for no effect and ±100 for the full control effect; nearly all actives have a fitted effect of over 55% in size
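Kinetic fluorescence helicase assay: unwinding of a quenched forked DNA duplex (100 nM final) with 2 mM ATP final raises red fluorescence (525/598 nm). Compounds sat 15 min at room temperature with 20 nM WRN beforehand.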
PLK1 PBD inh: PLK1 (human) polo-box domain binding inhibition; Potency, µM, without a hit: max response, negative = inhibition, hits mostly inhibitors; 360,000 tested, 2.8% active; Plk1 PBD binding of FITC phosphopeptide, fluorescence polarization; note: potency is the fitted concentration of half-maximal effect; series mostly up to about 57 µM; % is set by controls: 0 for no effect and ±100 for the full control effect; nearly all actives have a fitted effect of over 65% in size
Target sequence (P53350 whole entry, looked up, the tested form may be a part): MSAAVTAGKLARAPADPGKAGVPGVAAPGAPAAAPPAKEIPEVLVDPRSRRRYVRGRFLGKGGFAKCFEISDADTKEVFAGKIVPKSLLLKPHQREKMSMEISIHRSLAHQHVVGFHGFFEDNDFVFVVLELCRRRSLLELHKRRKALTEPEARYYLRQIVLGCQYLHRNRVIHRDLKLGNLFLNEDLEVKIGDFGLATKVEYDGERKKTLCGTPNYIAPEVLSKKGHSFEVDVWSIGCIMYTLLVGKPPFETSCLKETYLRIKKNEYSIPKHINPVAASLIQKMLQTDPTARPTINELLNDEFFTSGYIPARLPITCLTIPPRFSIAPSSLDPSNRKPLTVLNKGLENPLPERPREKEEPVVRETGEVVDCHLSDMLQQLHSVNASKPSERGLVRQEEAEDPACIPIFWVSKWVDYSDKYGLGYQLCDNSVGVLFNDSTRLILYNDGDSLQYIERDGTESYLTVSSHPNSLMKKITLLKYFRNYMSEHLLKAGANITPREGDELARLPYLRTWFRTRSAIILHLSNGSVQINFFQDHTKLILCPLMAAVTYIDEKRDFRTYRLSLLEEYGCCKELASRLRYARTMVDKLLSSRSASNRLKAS
PI5P4Ka inh: inhibitors of human PI5P4K alpha; P48426; PI5P4Kalpha enzyme, ADP-Glo luminescence, 60 min; stronger effect = lower value; max response, %; 330,000 tested, 1.2% active; active = max response of -50% or lower; inconclusive = between -30% and -50%; inactive = -30% or higher; note: value at the top dose of about 77 µM; % is set by controls: 0 for no effect and ±100 for the full control effect
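Single end-point luminescence (ADP-Glo) quantified ADP from PI5P4Kalpha turnover; ATP 5 microM final, 1 h at RT, 0.1% CHAPS and 0.28 mM EGTA in HEPES pH 7.4.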
* marks the source's active call; other numbers are inactive results; ? = inconclusive; / = not tested or not shown; [ ] = another dose, or the depositor's remark. Only some compounds are listed: those with a hit (about 3.7% of all), similar ones and a draw of the others. Unless noted, calls come from the whole dose curve; as a rule, active = well fitted curve in the direction sought with a large enough effect; inconclusive = small, poorly fitted or top-dose-only effect, or another doubt; inactive = no such curve, though single readings can be large; an effect the other way counts as inactive or inconclusive.

SMILES	TCR act	VDR inhibitor	FEN1 inh	WRN inhibitor	PLK1 PBD inh	PI5P4Ka inh
CCc1cccc(NCc2ccccc2-c2nnc(-c3ccccc3Cl)o2)c1	/	-11.3%	-7.1%	/	/	/
CCOC(=O)C(NC(C)=O)(Nc1ccc(S(=O)(=O)Nc2ncccn2)cc1)C(F)(F)F (stereo unspecified)	-4.6%	?	-0.8%	10.0%	29.9µM*	2.5
O=C(Nc1nc(-c2ccccc2)cs1)c1cccnc1	-0.3%	4.4%	6.9%	-8.5%	-9.5%	/
Cc1ccc(S(=O)(=O)N2CCC(C)CC2)c([N+](=O)[O-])c1	1.3%	-7.4%	-9.7%	11.6%[57.1 µM]	23.8µM*	-1.4
COc1cc(C(c2nnnn2C2CCCC2)N2CCc3ccccc3C2)ccc1O (stereo unspecified)	-1.0%	-0.5%	1.5%	-8.9%	21.2µM*	2.2
CC1CCc2nn(CC(=O)NCc3ccco3)cc2C1 (stereo unspecified)	0.7%[46.1 µM]	-12.4%	3.4%	-12.8%	29.9µM*	-2.7
O=C(O)c1cc(NN=Nc2cccc([N+](=O)[O-])c2)cc([N+](=O)[O-])c1	8.0%	6.6%	-14.0%	-10.5%	-14.6%	?
CC(=O)/C=C/c1ccccc1O	-3.4%	-9.9%	3.0%	-4.0%	-13.8%	-9.6
CCC(CC)c1nnc(NC(=O)CCS(=O)(=O)Cc2ccccc2)s1	-2.4%	-5.6%	-0.7%	-9.5%	23.8µM*	4.4
O=C(/C=C/c1ccccc1)c1ccc2ccccc2c1	3.0%	?	2.6%	-10.7%[11.6 µM]	-14.4%	15.3
COc1cccc(C(=O)Nc2cccc(-c3cn4c(C)csc4n3)c2)c1OC	/	-5.6%	-18.4%	/	/	/
Cc1cc[n+](CC#N)cc1	/	/	-19.9%	/	/	/
CC(=O)c1ccc(OCc2cn(CC(=O)c3ccc(O)cc3)nn2)c(C)c1	/	/	/	1.0%	-5.9%	-3.6
CCc1ccc(NC(=O)c2ccc(Cn3nc(N4CCN(c5ccccc5)CC4)ccc3=O)o2)cc1	/	10.5%	-13.0%	/	/	/
O=C(O)c1ccccc1/C=N/n1c(C2CCCCC2)n[nH]c1=S	-0.4%	?	3.5%	3.5%	-17.9%	-21.4
CCN(CC)S(=O)(=O)c1ccc(NCC2COc3ccccc3O2)c([N+](=O)[O-])c1 (stereo unspecified)	-11.7%[46.1 µM]	-2.7%	-18.0%	-9.1%	7.2%	-1.6
CCOC(=O)C1CCC(CN(Cc2ccc(OC)cc2)S(=O)(=O)c2ccc(F)c(C(=O)Nc3ccc(C)c(C)c3)c2)CC1 (stereo unspecified)	/	18.1%	-2.9%	/	/	/
COc1cc2c(cc1OC)C1C(=O)c3ccc4c(c3OC1CO2)C=CC(C)(C)O4 (stereo unspecified)	/	-11.2%	/	/	/	/
Cc1[nH]c(-c2ccccn2)nc(=S)c1Cl	-2.3%	-3.1%	-4.9%	-0.6%	29.9µM*	-27.4
CC1CCc2c(sc(NC(=O)c3nc4ncccn4n3)c2C#N)C1 (stereo unspecified)	9.1%	?	1.8%	3.8%	4.74µM*	-24.3
CN(C)C(=O)CSc1cccc2cccnc12	-5.0%	-23.1%	-1.4%	-11.9%	11.9µM*	-2.6
CCOC(=O)c1c(C)[nH]c(C(=O)/C(C#N)=C/c2ccc(OC)c(OC)c2)c1C	1.3%[46.1 µM]	-21.6%	-14.3%	2.6%	16.8µM*	-4.3
COc1cc(C(=O)NC2CC(C)(C)Cc3c2cnn3-c2ccccc2)cc(OC)c1OC (stereo unspecified)	-1.9%	?	-2.4%	-0.3%	29.9µM*	-4.2
COc1cc(=O)[nH]c(SCC(=O)Nc2nc3c(s2)CCCC3)n1	0.4%	?	-8.5%	0.1%	11.9µM*	-13.3
c1ccc(CNc2ncnc3ccc(-c4ccoc4)cc23)cc1	/	25.1µM*	/	/	/	/
SMILES	TCR act	VDR inhibitor	FEN1 inh	WRN inhibitor	PLK1 PBD inh	PI5P4Ka inh
CCCNC(=O)c1nnsc1S(=O)(=O)c1ccc(Cl)cc1	2.8%	?	-11.3%	28.2µM*	?	?
C[n+]1ccc(/C=C/c2ccc(C=S)cc2)c2ccccc21	/	/	50.1µM*	/	/	/
CCOC(=O)Cn1c(=O)n(C2CCCCC2)c2nc(-c3ccc(OCC)cc3)nc(C(N)=O)c21	/	5.1%	17.4%	/	/	/
Cc1ccc(C)c(NC(=O)CN(CCc2ccccc2)S(=O)(=O)c2ccccc2)c1	/	-18.5%	89.1µM*	/	/	/
O=C(OCCN1CCN(c2ncc(C(F)(F)F)cc2Cl)CC1)c1ccc(Cl)cc1	-1.4%	-12.1%	-0.5%	-5.2%	-1.6%	28.0
O=C(COc1ccccc1C(=O)Nc1ccccc1)NCCCCc1ccccc1	/	/	-9.5%	/	/	/
COCc1nnc(NC(=O)c2cc(Cl)ccc2OC)s1	-1.2%	18.2%	-6.2%	5.6%	29.9µM*	/
CC1(C)SCC(C(=O)O)NC1=O (stereo unspecified)	-1.7%	-10.4%	5.8%	2.8%	21.2µM*	-12.0
CCN(CC)c1ccc(NS(=O)(=O)c2ccc(-c3coc(C)n3)cc2)c(C)c1	/	-4.5%	-19.7%	/	/	/
COc1cccc(C2=N/C(=C\N(C)C)C(=O)O2)c1	-4.3%	-12.5%	-17.0%	7.1%	16.8µM*	-28.5
O=C(O)c1cccc(-n2cccc2/C=C2/NC(=O)N(Cc3ccccc3F)C2=O)c1	1.6%	14.9%	-2.0%	-10.4%[11.6 µM]	-23.3%	-5.7
O=C(Cc1ccc(Br)cc1)NC1CCCCC1	7.4%	10.0%	-2.3%	5.5%	-12.2%	-2.8
COc1ccc(C(=O)COC(=O)c2cnc(C)cn2)c(OC)c1	-7.0%	-2.4%	-0.3%	-8.0%	-1.9%	-55.6*
C#CCOc1ccc(/C=C2/C(=O)N(c3ccc(S(N)(=O)=O)cc3)N=C2C)cc1OC	/	/	/	-15.7%	1.19µM*	-21.8
CCN1CCN(C(=S)c2ccc(O)cc2)CC1	-2.3%	79.4µM*	-13.9%	9.8%	4.74µM*	?

Compound activity (PubChem BioAssay)
